From PubChem BioAssay
Most compounds without a hit are left out; they make up all but 3.6% or so of the library.
Mtb bLac sens: beta-lactam sensitization of Mtb H37Rv, H37Rv; M. tuberculosis H37Rv growth with meropenem, percent inhibition; inhibition, % at 25 µM; 0.27% of 330,000 active; AID 434955, 2010; call rule not given here;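 note: growth measured after seven days incubation then overnight dye step; 0% = bacteria only wells and 100% = bacteria with antibiotic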
Mtb FBA inh: Mtb FBA enzyme inhibitors, primary screen, biochemical, fluorescence, strain H37Rv; 2.3% of 360,000 active; AID 588726, 2011; purified M. tuberculosis FBA, fluorescence read-out; inhibition, % at 1 µM; in the data active = inhibition above about 27%;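 note: 0% = vehicle and 100% = reference inhibitor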
Target sequence (P9WQA3 whole entry, looked up): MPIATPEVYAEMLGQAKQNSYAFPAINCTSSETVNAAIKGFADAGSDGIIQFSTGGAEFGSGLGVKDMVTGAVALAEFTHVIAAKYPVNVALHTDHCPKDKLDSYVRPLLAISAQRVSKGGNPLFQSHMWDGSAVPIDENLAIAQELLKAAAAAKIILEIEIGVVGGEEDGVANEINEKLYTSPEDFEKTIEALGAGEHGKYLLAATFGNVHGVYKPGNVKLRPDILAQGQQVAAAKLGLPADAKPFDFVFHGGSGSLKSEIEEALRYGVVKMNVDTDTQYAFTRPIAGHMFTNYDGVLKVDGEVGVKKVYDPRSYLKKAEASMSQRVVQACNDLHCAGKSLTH
GDH-TPI counter: GDH-TPI coupling enzyme inhibitors, primary screen, artefact control for M. tuberculosis FBA inhibitor project, biochemical, absorbance, full deck | 1.2% of 360,000 active | inhibition, % at 4.8 µM | GDH-TPI coupled enzyme counterscreen, NADH absorbance | AID 588335, 2011; in the data active = inhibition above about 30%;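 note: 0% = DMSO wells and 100% = wells lacking the enzyme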
VHR inh abs: VHR1 phosphatase inhibitors, primary screen, biochemical, absorbance, uHTS; recombinant VHR phosphatase, pNPP absorbance; 0.52% of 290,000 active; inhibition, % at 13.3 µM; in the data active = inhibition above about 50%
Target sequence (P51452 whole entry, looked up): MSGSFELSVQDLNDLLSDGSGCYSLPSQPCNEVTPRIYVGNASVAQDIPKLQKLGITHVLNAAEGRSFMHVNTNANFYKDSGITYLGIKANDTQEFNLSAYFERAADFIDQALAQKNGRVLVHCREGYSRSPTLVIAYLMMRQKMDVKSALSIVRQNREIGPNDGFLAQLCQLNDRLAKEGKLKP
Mtb hypoxia rep: PubChem AID 1159583. M. tuberculosis hypoxia-regulated fluorescent reporter, fluorescence. fluorescence inhibition, % (concentration not given with the values). 0.1% of 300,000 active; in the data active = fluorescence inhibition mostly above about 23%, no sharp cut-off; inactive = mostly below about 17%
The depositor's hits bear a star; ? = inconclusive; . = no result given; + = active, no number.

SMILES	Mtb bLac sens	Mtb FBA inh	GDH-TPI counter	VHR inh abs	Mtb hypoxia rep
Oc1[nH]c2ccccc2c1/C=N/c1nccs1	8	-2	31*	8	.
Cc1cccc2c1-c1sc(C(=O)NCCCN3CCCC(C)C3)cc1CO2 (stereo unspecified)	4	+	22	11	12
CCOc1ccc(/C=C/C(=O)Nc2ccc(C(N)=O)cc2)cc1OC	1	5	51*	10	7
C=C(C)Cn1c2ccc(NC(=O)CCc3cccnc3)cc2c(=O)n1C	.	+	13	.	.
CCCCCn1c(=NC(=O)c2ccco2)c(C(=O)OCC)cc2c(=O)n3ccccc3nc21	8	144*	10	-4	-3
COC(=O)[C@]1(C)NC(c2ccc(-c3ccc(OC)cc3)cc2)C2C(=O)N(C)C(=O)C21 (stereo partly specified)	.	.	.	.	-1
CCOC(=O)c1c[nH]c2ccc3ccccc3c2c1=O	58	-5	9	13	0
COc1ccc(OC)c(S(=O)(=O)N(C)CC(=O)N2CCc3ccccc3C2)c1	-6	2	5	5	7
CCn1c(=NC(=O)c2ccco2)sc2cccc(F)c21	62	3	51*	11	.
Cc1ccccc1-n1c2nc(=O)n(C)c(=O)c-2cc2ccccc21	-11	131*	21	21	3
Cc1c(OCC(=O)N2CCC(C(N)=O)CC2)ccc2c3c(c(=O)oc12)CCCC3	0	18	10	20	.
CC1(C)CC(=O)c2sc(NS(=O)(=O)Cc3ccccc3)nc2C1	-4	-1	50*	-3	9
COc1ccc(/C=N/NC(=O)c2ccco2)cc1OCc1ccccc1	-11	-2	40*	39	.
Cc1ccc(/C=N/NC(=O)c2nnn(-c3nonc3N)c2C(C)C)o1	7	0	44*	43	.
Cc1ccccc1N(CC(=O)NC1CCCCC1)C(=O)c1csnn1	10	0	-2	7	6
O=C(N/N=C/c1ccc(-c2ccc([N+](=O)[O-])cc2)o1)c1cccnc1	94	-5	33*	6	.
Cc1ccc(C)c(N/C(N)=N/c2nc(C)cc(C)n2)c1	100	0	7	1	.
O=C(NCC1CCCO1)c1ccc2c(c1)N(Cc1ccc(F)cc1)CCS2 (stereo unspecified)	-5	119*	10	44	16
O=C(/C=C\c1cccs1)c1c(O)ccc2ccc(=O)oc12	89	-7	36*	7	15
CCOC(=O)N1CCN(S(=O)(=O)c2cn(C)c(=O)n(C)c2=O)CC1	8	1	2	52*	2
CCN(CC)S(=O)(=O)c1ccc2c3c(cccc13)C(=O)N2	7	6	16	20	8
Cc1ccc2c(Cl)cc(Cl)c(OCC(=O)O)c2n1	-8	0	6	56*	7
COC(=O)C1=C(C(=O)OC)C2N(C)c3ccc(OC)cc3[C@@]23CC(C(=O)OC)N(C(=O)NC2CCCCC2)C3=N1 (stereo partly specified)	.	.	.	.	0
O=c1ccn(C2OC(COS(=O)(=O)O)C(O)C2O)c(=O)[nH]1 (stereo unspecified)	.	.	.	.	20
O=[N+]([O-])c1ccc2c(c1)C(N1CCOCC1)C(=CCOc1ccc(Cl)cc1Cl)O2 (stereo unspecified)	.	.	.	.	8
SMILES	Mtb bLac sens	Mtb FBA inh	GDH-TPI counter	VHR inh abs	Mtb hypoxia rep
CC1(C)CCCN(C(=O)c2coc(=O)c(Br)c2)C1	.	51*	7	22	.
COc1cccc(-c2c(C(=O)NN=CC3CC=CCC3)nnn2-c2nonc2N)c1 (stereo unspecified)	.	.	.	.	-3
CCOc1c2ccc(C(=O)NCc3ccc(OC(F)(F)F)cc3)cc2nn1CC	18	24	4	-7	0
CCn1nc(NC(=O)C(C)C)c2cc3cccc(C)c3nc21	10	10	15	56*	0
Oc1ccc(/C=N/N=C/c2ccc(O)c(O)c2)cc1O	3	0	43*	19	.
COCC=CC1=CC2=CC(=O)C(C)(OC(=O)c3cnc4ccccc4n3)C(=O)C2=CN1c1ccccc1 (stereo unspecified)	.	.	.	.	12
CC(=NNC(=O)CN1CCN(Cc2ccccc2)CC1)c1ccncc1	.	.	.	.	8
O=C(NN=Cc1ccc(Cl)s1)C(O)c1ccccc1 (stereo unspecified)	.	.	.	.	-3
CCOC(=O)C1C2COc3ccc(Br)cc3C2N2C(=O)N(c3ccc(C)cc3)C(=O)[C@]12C (stereo partly specified)	.	.	.	.	-2
COc1cc(/C=N/N2CCCCC2)cc([N+](=O)[O-])c1O	8	-4	14	60*	.
Cc1ccc2[nH]c3c(=O)n(CCN4CCOCC4)cnc3c2c1	3	14	1	8	8
COc1ccc(-c2cc(C(=O)OCC(=O)Nc3cc(C)on3)c3ccccc3n2)cc1OC	-3	-1	0	10	0
COc1cc(/C=N/NC(=O)c2cnccn2)cc(OC)c1OC	10	-1	32*	1	.
CN(C)c1ccc(C(=O)c2ccc(N(C)C)c3ccccc23)cc1	76	-1	34*	-5	-1
CCN(CC)c1ccc(C=CC(=O)C2C(=O)C=C(C)OC2=O)cc1 (stereo unspecified)	.	.	.	.	0
COc1cc(/C=N/n2c(C3CCCCC3)n[nH]c2=S)cc(Br)c1O	?	1	32*	27	.
CC(C)=CCn1c2ccc(NC(=O)Nc3cccnc3)cc2c(=O)n1C	.	141*	1	.	.
CC(=O)Nc1ccc(C=NNC(=S)NC(C)C)cc1	.	.	.	.	7
CC(C)Oc1ccc(/C=C(\C#N)C(=O)NC2CC2)cc1	-4	-4	16	.	7
COc1ccc(C2NC(=O)NC3=C2CCc2ccccc23)cc1 (stereo unspecified)	23	34*	11	15	.
CCN1CCN(C(=S)c2ccc(Br)cc2)CC1	-1	1	-8	52*	7
Cc1ccsc1/C=N/NC(=O)c1nnn(-c2nonc2N)c1-c1ccc2c(c1)OCO2	8	-4	32*	-1	.
O=S(=O)(NCc1ccccc1)C1CC2C=CC1C2 (stereo unspecified)	.	.	.	.	10
Cc1ccc[n+](CC(=O)Nc2cccc([N+](=O)[O-])c2)c1	1	2	1	12	11
CC(=O)Oc1ccc(/C=N/NC2=NS(=O)(=O)c3ccccc32)cc1	12	-1	35*	30	.
COc1ccc(C2C=CCN(C(=O)CC(C)(C)C)CC(=O)N2Cc2ccc(F)cc2)cc1 (stereo unspecified)	.	.	.	.	11
CC1=C(C(=O)Nc2ccc(F)cc2)C(c2ccncc2)C2=C(CCCC2=O)N1 (stereo unspecified)	-2	4	13	-18	-75
Cc1c(OC2OC(CO)C(O)C(O)C2O)c(CO)c(OC2OC(CO)C(O)C(O)C2O)c2c1OC(c1ccccc1)CC2O (stereo unspecified)	.	.	.	.	5
CC1=CN2C(=NC(=O)CC2(C)C(=O)N(CC(=O)NC2CCCC2)Cc2ccc(Cl)cc2)C=C1 (stereo unspecified)	-4	117*	0	6	7
CC(c1ccccc1)n1c(Br)nc2c1c(=O)[nH]c(=O)n2C (stereo unspecified)	-6	0	-1	-12	15
